In all, about 52,000 compounds went through this assay and about 4,300 (8.3%) were called active. The sample holds actives, similar compounds and a random draw of the others, so the mix is not that of the screen. Cut-off read from the data, not from the text of the source: active = survival mostly below about 52% (no sharp cut-off); inactive = mostly above about 56%.
The compounds below were run on DeltatarO mutant (assay: S. aureus survival, RN4220 and DeltatarO strains – OD600, teichoic acid synthesis inhibitors, primary screen (AID 463173)). Conditions: S. aureus RN4220 wild type/DeltatarO growth, OD600, 18 h, active compounds read low, screened at 18.75 µg/mL (by protocol).
With `COc1ccccc1OC(C)C(=O)Nc1c(C(=O)c2ccc(Cl)cc2)oc2ccccc12` (stereo not given) the survival was 81% (inactive).
`CCC12CN3CC(C)(CN(C1)C3c1ccccc1C)C2=O` (stereo not given) was tested, and the survival was 76% (inactive).
`COc1ccccc1C(=O)Oc1c(Sc2ccccc2)c(C)nn1-c1ccccc1` was tested, and the survival was 62% (inactive).
With `Cc1ccc(C)c(NS(=O)(=O)c2cc3c4c(c2)C(C)C(=O)N4CCC3)c1` (stereo not given) the survival was 106% (inactive).
In the case of `COc1ccc(OC)c(-c2cc(C(=O)Nc3c(C)nn(Cc4ccc(C)cc4)c3C)no2)c1`, the survival is reported as 34% (active).
In the case of `COc1ccccc1CNC(=O)CCc1c(C)nc2c(c(C)nn2-c2ccc(C)c(C)c2)c1C`, the survival is reported as 69% (inactive).
`OC(CC#CCN1CCOCC1)(c1ccccc1)c1ccccc1` was tested, and the survival was 83% (inactive).
For `CN(C)CCCNc1nc(-c2ccc(Cl)cc2)cs1`, the survival was 132% (inactive).
For `NNC(=O)CSc1c(-c2cccs2)[nH]c2ccccc12`, the survival was 84% (inactive).
`Cc1ccc(CSc2cn(CC(=O)N3CCCCCC3)c3ccccc23)cc1` was tested, and the survival was 84% (inactive).
With `COc1ccc(CN(Cc2ccco2)C(=O)COc2ccccc2Cl)cc1` the survival was 51% (inactive).
For `COc1ccc(NC(=O)c2cn(CC(C)C)c(=O)c3cc(OC)c(OC)cc23)cc1Cl`, the survival was 50% (inactive).
With `CCOc1ccc(CCNC(=O)NCc2noc3ccc(C)cc23)cc1` the survival was 74% (inactive).
In the case of `O=C(Nc1ccc(N2CCC(N3CCCCC3)CC2)c(C(=O)O)c1)c1ccc(Br)cc1`, the survival is reported as 101% (inactive).
In the case of `Cc1ccc(NCc2cc3cc4c(cc3n(CC(=O)Nc3ccc(F)cc3F)c2=O)OCCO4)cc1`, the survival is reported as 70% (inactive).
With `Cc1oc(-c2cccc(Cl)c2)nc1CN1CCC(C(=O)NCCCN2CCN(c3cccc(Cl)c3)CC2)CC1` the survival was 63% (inactive).
`COc1ccc(CC(NC(C)=O)C(=O)N2CCN(C(=O)Nc3ccc(C#N)cc3)CC2)cc1` (stereo not given) was tested, and the survival was 99% (inactive).
For `Cc1ccc(NC(=O)Cn2c(=O)oc3cc(S(=O)(=O)N4CCCC4)ccc32)cc1F`, the survival was 113% (inactive).
In the case of `COc1cc2ccccc2cc1C(=O)Nc1ccc2oc(-c3ccccc3)nc2c1`, the survival is reported as 8% (active).
For `CCCCC(=O)Nc1nnc(S(=O)(=O)N(CC)c2cc(C)cc(C)c2)s1`, the survival was 66% (inactive).
In the case of `Cc1ccc(C)c(NC(=O)c2nc(S(C)(=O)=O)ncc2N(Cc2ccc(C(C)(C)C)cc2)Cc2ccco2)c1`, the survival is reported as 55% (active).
With `CC1CCN(S(=O)(=O)c2ccc3c(c2)CCN3C(=O)Nc2ccccc2Br)CC1` the survival was 76% (inactive).
With `Cc1cc(C)cc(NC(=O)COCc2cc(-c3ccc4c(c3)OCO4)on2)c1` the survival was 55% (inactive).
For `COc1ccccc1N1CCN(C(=O)Cc2c(C(=O)O)c(C)cn2C)CC1`, the survival was -5% (active).
In the case of `COc1ccc(Cl)cc1NC(=O)CCc1nc(-c2ccccc2F)no1`, the survival is reported as 20% (active).
In the case of `CCOc1ccc(CNC(=O)c2ccc3c(c2)nc2n3CCOC2)cc1`, the survival is reported as 90% (inactive).
In the case of `Cc1cccc(C)c1NC(=O)Cn1c(=O)n(CCC(=O)NCc2ccc3c(c2)OCO3)c(=O)c2sccc21`, the survival is reported as 90% (inactive).
For `COc1ccc(NC(=O)c2sc3nc(-c4cc5cccc(OC)c5oc4=O)[nH]c(=O)c3c2C)cc1`, the survival was 46% (inactive).
In the case of `COc1ccccc1NC(=O)c1ccc(C)o1`, the survival is reported as 61% (inactive).
With `O=C(CSc1ccc(-c2ccccn2)nn1)Nc1ccc(F)c(F)c1` the survival was 27% (active).
With `CCSc1nsc(NC(=O)Nc2cccc(OC)c2)n1` the survival was 96% (inactive).
In the case of `O=C(NC1CCCCC1)c1ccc2c(c1)sc1nc(-c3ccccc3)cn12`, the survival is reported as 69% (inactive).
In the case of `Cn1cnc2c(=O)oc3ccc(S(=O)(=O)N4CCN(c5cccc(Cl)c5)CC4)cc3c21`, the survival is reported as -5% (active).
For `CCN(c1ccccc1)S(=O)(=O)c1ccc(Cl)cc1`, the survival was 92% (inactive).
For `CCOC(=O)C1CCCN(C(=O)c2[nH]c3ccccc3c2Sc2ccc(Cl)cc2)C1` (stereo not given), the survival was 37% (active).
With `COc1ccc(CNC(=O)c2ccc3c(c2)N(Cc2c(F)cccc2Cl)C(=O)CS3)cc1` the survival was 124% (inactive).
With `CCN1CCC(N(Cc2ccc(F)cc2)C(=O)Nc2cc(Cl)ccc2C(=O)OC)CC1` the survival was 85% (inactive).
With `Cc1ccc2onc(CNC(=O)NCc3cccc(Cl)c3)c2c1` the survival was 72% (inactive).
`CCOC(=O)c1sc(NC(=O)c2cc(-c3ccc(F)cc3)on2)c(C(=O)OCC)c1C` was tested, and the survival was 65% (inactive).
`CCOc1ccc(NC(=O)c2ccc(-c3cccc(Cl)c3C)o2)cc1` was tested, and the survival was 42% (active).
In the case of `CC(=O)NCCNC(=O)c1ccc2c(=O)n(CCc3ccccc3)c(=O)[nH]c2c1`, the survival is reported as 83% (inactive).
For `COc1cc(OC)cc(C(=O)Nc2ccc3oc(-c4ccc(Cl)cc4)nc3c2)c1`, the survival was 50% (active).
With `CCCN1C(=O)C(Cc2nc3ccccc3c(=O)n2CC)c2cc(Br)ccc21` (stereo not given) the survival was 34% (active).
For `COc1c(Cl)cc(Cl)cc1/C=C(\C#N)c1nc(-c2ccc(Cl)cc2)cs1`, the survival was 122% (inactive).
For `O=C(NCc1ccco1)C(c1cccs1)N(C(=O)C1COc2ccccc2O1)c1cccc(O)c1` (stereo not given), the survival was 63% (inactive).
For `CN(CC(=O)Nc1ccc(F)cc1F)S(=O)(=O)c1cccc2nsnc12`, the survival was 92% (inactive).
For `COc1ccc(-c2noc(-c3ccc(NCc4cccnc4)c([N+](=O)[O-])c3)n2)cc1`, the survival was 56% (inactive).
With `Cc1ccc2onc(CC(=O)Nc3ccc(C(C)C)cc3)c2c1` the survival was 46% (active).
In the case of `CCN(Cc1ccccc1)S(=O)(=O)c1ccc(F)c(C(=O)Nc2ccc(C(C)C)cc2)c1`, the survival is reported as 101% (inactive).
For `CCc1ccccc1N(C)C(=O)c1cc2c(Cl)nc3ccc(C)cc3c2s1`, the survival was -4% (active).
`Cc1cc(C)cc(Nc2ncnc3onc(-c4ccc(F)cc4)c23)c1` was tested, and the survival was 84% (inactive).
In the case of `Cc1oc(-c2cccc(Cl)c2)nc1CN1CCC(C(=O)NC(C)c2ccccc2)CC1` (stereo not given), the survival is reported as 85% (inactive).
For `CCOc1ccccc1C1Nc2ccccc2-c2nnc(SCc3ccccc3)nc2O1` (stereo not given), the survival was 44% (active).
For `O=C(Nc1ccc2nc(SCC(=O)N3CCOCC3)sc2c1)c1cccc(Cl)c1`, the survival was 32% (active).
With `Cc1ccc(S(=O)(=O)C(CNC(=O)c2ccc(C(F)(F)F)cc2)c2ccco2)cc1` (stereo not given) the survival was 130% (inactive).
In the case of `Cc1ccc(/C=C/c2onc(C)c2S(=O)(=O)N2CCC(C(=O)NCc3ccc(Cl)cc3)CC2)cc1`, the survival is reported as 93% (inactive).
In the case of `COc1ccccc1N1CCN(c2cc(C)nc3nc(-c4ccc(Cl)cc4)nn23)CC1`, the survival is reported as 38% (active).
With `Cc1nn(-c2ccc(F)cc2)c(-n2cccc2)c1C(=O)NCCc1ccc(Cl)cc1` the survival was 68% (inactive).
For `CCOC(=O)c1cnc(N2CCN(c3ccc(C)cc3C)CC2)c2ccccc12`, the survival was 87% (inactive).
In the case of `Cc1cccc(C)c1Nc1c(-c2ccsc2)nc2ccccn12`, the survival is reported as 43% (inactive).
For `CCCCn1c(=N)c(C(=O)NC2CCCCC2)cc2c(=O)n3cccc(C)c3nc21`, the survival was 62% (inactive).
`O=c1oc2cc(Br)ccc2n1CO` was tested, and the survival was 105% (inactive).
With `Cc1ccc(S(=O)(=O)Cc2nc(-c3ccc(C(=O)NCCCOC(C)C)cc3)oc2C)cc1` the survival was 72% (inactive).
With `Cc1cc(Nc2ccc(F)cc2)nc(-n2nc(C)cc2C)n1` the survival was 70% (inactive).
`CN(C)CCNC(=O)c1ccc(Cn2c(SCc3ccc(F)cc3)nc3cccnc32)cc1` was tested, and the survival was 131% (inactive).
With `O=C(NC1CC(=O)N(c2ccccc2)C1)C(c1ccccc1)c1ccccc1` (stereo not given) the survival was 89% (inactive).
For `Cc1ccc(S(=O)(=O)N2CCC(C(=O)NCc3ccccc3Cl)CC2)cc1`, the survival was 74% (inactive).
In the case of `CCc1nnc(NC(=O)c2nc(SCc3ccccc3C)ncc2Cl)s1`, the survival is reported as 96% (inactive).
For `Cc1ccccc1NC(=O)Cn1c(=O)n(Cc2ccccc2)c(=O)c2sc3ccccc3c21`, the survival was 65% (inactive).
For `Cc1ccc(C2=Nc3ccccc3N(CC(=O)NCc3ccc(Cl)cc3)C(=O)C2)cc1C`, the survival was 55% (inactive).
`Cc1ccccc1OC(=O)c1nc(SCc2ccccc2F)ncc1Cl` was tested, and the survival was 107% (inactive).
For `COc1ccccc1NC(=O)C1=C(C)Nc2nc(SCc3ccccc3)nn2C1c1ccccn1` (stereo not given), the survival was 65% (inactive).
With `Cc1oc(-c2ccc(Cl)cc2)nc1CN1CCC(C(=O)NCCCN2CCN(c3cccc(Cl)c3)CC2)CC1` the survival was 42% (active).
For `Cc1ccc(CC(=O)Nc2c(C(=O)N3CCN(c4ccccc4F)CC3)oc3ccccc23)cc1`, the survival was 74% (inactive).
For `CCc1ccc(NC(=O)c2cc(S(=O)(=O)N3CCCCCC3)ccc2F)cc1`, the survival was 99% (inactive).
For `Cc1c(C#N)c2ccccc2n1CC(=O)NC1CCCCCC1`, the survival was 72% (inactive).
`Cc1nnc(NC(=O)CSc2nccn2Cc2ccc(F)cc2)s1` was tested, and the survival was 0% (active).
In the case of `COc1ccc(C)cc1NC(=O)c1cc(S(=O)(=O)N2CCC(C)CC2)ccc1F`, the survival is reported as 98% (inactive).
For `COc1ccccc1CNC(=O)CSc1nc2nc(C)c(Cc3ccccc3Cl)c(C)n2n1`, the survival was 46% (active).
With `Cc1ccc(-c2nc3sc(CCNS(=O)(=O)c4cc(F)ccc4F)c(C)n3n2)cc1` the survival was -2% (active).
`CCCCN(CCCC)CCNC(=O)CN1C(=O)CSc2ccc(S(=O)(=O)N3CCOCC3)cc21` was tested, and the survival was 92% (inactive).
For `COc1ccc(CNC(=O)c2cc3oc4ccccc4c3n2C)cc1OC`, the survival was 43% (active).
`Cc1ccc(C)c(-n2c(CCC(=O)O)ccc2-c2ccc(Cl)cc2)c1` was tested, and the survival was 75% (inactive).
With `Cc1ccc(S(=O)(=O)NCC(c2ccc(N(C)C)cc2)N2CCOCC2)cc1` (stereo not given) the survival was 57% (inactive).
In the case of `Nc1nc2nc(-c3ccccc3)cc(=O)n2[nH]1`, the survival is reported as 84% (inactive).
In the case of `Cc1ccc(NC(=O)C2CC(=O)N(c3ccc(OC(C)C)cc3)C2)cc1` (stereo not given), the survival is reported as 82% (inactive).
In the case of `COc1ccc(C2CC(=O)c3cc(-c4nc(-c5ccc(Cl)cc5)cs4)c(=O)[nH]c3C2)cc1OC` (stereo not given), the survival is reported as 59% (inactive).
`O=C(CN1C(=O)c2cccc3cccc1c23)N1CCCC1` was tested, and the survival was 85% (inactive).
In the case of `CCC(=O)Oc1c(Sc2ccc(C)cc2)c(C)nn1-c1ccccc1`, the survival is reported as 71% (inactive).
With `CCOC(=O)c1cc2c(=O)n3ccccc3nc2n(CC(C)C)c1=NC(=O)C(C)Oc1ccccc1` (stereo not given) the survival was 165% (inactive).
